Screening data as filed in PubChem BioAssay.
HTT ATP protect: Huntington cell model cytoprotection by ATP luminescence; Potency, µM (doses to about 56.4 µM), most hits filed as activators; 230,000 tested, 0.14% active; PC12 HTT-Q103 induced, cytoprotection, ATP luminescence, 40 h; AID 1471; also: nearly all actives have a fitted effect of over 45% in size
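ATP quantification (ATPlite) reports survival of PC12 cells in which tebufenozide, 100 nM final, switches on Htt exon 1 with 103 glutamines linked to GFP; compounds are titrated.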
IMPase Li cell: IMPase inhibition in cells with lithium potentiation. CHO-M1 cells, IP1 TR-FRET (IP-One), carbachol + lithium. Potency, µM (highest dose often 59.4 µM), most hits filed as inhibitors. 210,000 tested, 0.35% active. AID 1457;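 also: IP1 builds up when IMPase is blocked and the TR-FRET signal falls; nearly all actives have a fitted effect of over 50% in size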
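CHO cells stably expressing M1 receptor (2000/well) were cultured 16–30 h, then exposed to compounds with a small lithium addition for 30 min at 37C. IP1 was measured by TR-FRET competition; AC50 from Hill fits.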
NPSR antagonist: antagonists of human neuropeptide S receptor cAMP signaling | CHO-NPSR cells, cAMP TR-FRET, antagonist mode | Potency, µM (series often up to 38.3 µM), hits mostly inhibitors | 220,000 tested, 1% active | AID 1461; also: nearly all actives have a fitted effect of over 50% in size
Target sequence (Q6W5P4 whole entry, looked up): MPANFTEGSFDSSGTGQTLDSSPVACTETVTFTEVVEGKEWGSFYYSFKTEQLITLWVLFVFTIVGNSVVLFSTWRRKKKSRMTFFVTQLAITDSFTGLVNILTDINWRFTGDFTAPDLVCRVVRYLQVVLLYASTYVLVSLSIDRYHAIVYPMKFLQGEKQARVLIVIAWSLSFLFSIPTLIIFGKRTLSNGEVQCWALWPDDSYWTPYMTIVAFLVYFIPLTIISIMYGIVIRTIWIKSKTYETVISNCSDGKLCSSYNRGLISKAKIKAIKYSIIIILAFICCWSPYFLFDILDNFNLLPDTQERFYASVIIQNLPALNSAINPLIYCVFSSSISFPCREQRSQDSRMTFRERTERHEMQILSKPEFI
HTT aggregate: reduces HttQ103-GFP aggregates in PC12 cells | PC12 HttQ103-GFP aggregates, Acumen cytometry, 40 h | Potency, µM (series often up to 46.1 µM), hits mostly inhibitors | 220,000 tested, 1.1% active; also: nearly all actives have a fitted effect of over 60% in size
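Using laser scanning cytometry, GFP-positive aggregates were counted after lysis of PC12 cells induced with 100 nM tebufenozide to express HTT exon 1 Q103–GFP. Compounds were tested in titration.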
IMPase cell inh: cell-permeable inhibitors of inositol monophosphatase (IMPase); CHO-M1 cells, IP1 accumulation, HTRF TR-FRET ratio; inhibition (IP1 accumulation), % at 46.1 µM; 120,000 tested, under 10 active; AID 901; active = well fitted curve in the direction sought with a large enough effect in the signal ratio, not every such curve was filed as active; inconclusive = small, poorly fitted or top-dose-only effect, or a change in a side signal; inactive = no such curve, though single readings can be large or run the other way; the % refers to the signal ratio;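 also: cells stimulated with carbachol in lithium chloride buffer; higher means more IMPase inhibition seen as more IP1 and lower FRET ratio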
Target sequence (P97697 whole entry, looked up): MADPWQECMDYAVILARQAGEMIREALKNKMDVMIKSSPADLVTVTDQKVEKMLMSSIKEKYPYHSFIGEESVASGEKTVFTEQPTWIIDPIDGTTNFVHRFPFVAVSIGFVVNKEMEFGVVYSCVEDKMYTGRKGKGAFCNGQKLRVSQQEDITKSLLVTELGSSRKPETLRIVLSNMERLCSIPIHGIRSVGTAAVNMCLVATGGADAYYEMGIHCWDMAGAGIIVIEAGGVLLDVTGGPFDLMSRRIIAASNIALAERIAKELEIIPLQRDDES
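In this qHTS, compounds (final up to 46 uM) act on CHO-M1 cells that are then activated through the M1 receptor with carbachol, in pH 7.4 buffer containing 50 mM LiCl, for 30 min. IP1 accumulation is quantified by the IP-One immunoassay.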
LMNA splice mod: changes lamin A minigene splicing in HeLa cells; HeLa LMNA splicing GFP/RFP minigene ratio, 48 h; Potency, µM (titrated, usually from 46.1 µM), usual class: inhibitors; 200,000 tested, 0.01% active; active = well fitted inhibition curve with a large enough effect in the signal ratio, with a control signal flat, not every such curve was filed as active; inconclusive = small, poorly fitted or top-dose-only effect, or effect the other way, or a change in a side signal; the % refers to the signal ratio
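S3 HeLa cells stably expressing lamin A-EGFP splicing minigene plus DsRed2, 600 cells/well, 48 h compound exposure at 37C. Laser-scanning cytometry; analysed as GFP (500-530 nm)/RFP (575-640 nm) total intensity ratio; 0.5% DMSO vehicle.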
Each line names hits and unclear results; the compound was inactive in the other large screens. Shown are actives, neighbours in structure and some others; about 1.6% of the full set was active somewhere. Unless noted, calls follow the shape of the dose curve; as a rule, active = well fitted curve in the direction sought with a large enough effect; inconclusive = small, poorly fitted or top-dose-only effect, or another doubt; inactive = no such curve, though single readings can be large; an effect the other way counts as inactive or inconclusive.

Cc1sc2cc3c(c(C(=O)c4ccccc4)[n+]2c1C)-c1cccc2cccc-3c12	NPSR antagonist inconclusive, HTT aggregate 8.9µM, LMNA splice mod inconclusive (no result: HTT ATP protect, IMPase cell inh)
O=C1NCCCc2c1oc1ccc(O)cc21	HTT aggregate 22.4µM, LMNA splice mod inconclusive
COc1ccc(C(=O)N/N=C/c2sc3ccccc3c2O)cc1	HTT aggregate 11µM, LMNA splice mod inconclusive (no result: IMPase cell inh)
O=C(OC[C@@H](O)CO)c1ccccc1Nc1ccnc2cc(Cl)ccc12	none (no result: NPSR antagonist)
Nc1ccc(-c2ccc(Nc3cc(S(=O)(=O)O)c(N)c4c3C(=O)c3ccccc3C4=O)cc2)c(S(=O)(=O)O)c1	none (no result: NPSR antagonist, HTT aggregate, IMPase cell inh, LMNA splice mod)
O=C(N/N=C/c1ccc(F)cc1)c1ccccc1	none (no result: IMPase cell inh)
Cc1nn(CCc2nn[nH]n2)c2nc(-c3ccc(C4CCCCC4)cc3)cc(C(F)(F)F)c12	NPSR antagonist 12.6µM (no result: IMPase cell inh, LMNA splice mod)
Cc1c(NS(=O)(=O)c2ccc3c(c2)OCCO3)cccc1-c1nc2cccnc2s1	NPSR antagonist inconclusive, HTT aggregate 8.9µM, LMNA splice mod inconclusive
COc1ccc2cc(C(=O)N/N=C/c3sc4ccccc4c3O)ccc2c1	HTT aggregate inconclusive, LMNA splice mod inconclusive (no result: IMPase cell inh)
O=C(NC1CCCCC1)NC1CCCCC1	none (no result: NPSR antagonist, HTT aggregate, IMPase cell inh, LMNA splice mod)
O=C(Nc1ccc(N2CCN(C(=O)c3ccccc3)CC2)c(Cl)c1)c1ccc(Br)o1	NPSR antagonist inconclusive, HTT aggregate 11µM, LMNA splice mod inconclusive
Cc1ccc(-c2nc(C(Cl)Cl)c3ccccc3n2)cc1	NPSR antagonist inconclusive, HTT aggregate 0.89µM (no result: IMPase Li cell, IMPase cell inh, LMNA splice mod)
COc1ccc(-c2nn3c(=O)cc(CN4CCN(C(=O)Nc5cc(C)ccc5C)CC4)nc3s2)cc1	none (no result: HTT ATP protect, IMPase Li cell, NPSR antagonist, HTT aggregate, IMPase cell inh)
Clc1ccc(Nc2ncnc3c2cnn3-c2ccccc2)cc1	HTT aggregate 3.5µM
CN(C)C(=O)CSc1nnc(-c2ccc(F)cc2)c2ccccc12	none (no result: IMPase Li cell, IMPase cell inh, LMNA splice mod)
CC(C)=CCC/C(C)=C/CO/N=C1/C[C@@H](O)[C@@H](O)[C@@H]2[C@@H]3C(=O)N(c4cccc(Oc5ccccc5)c4)C(=O)[C@H]3CC[C@H]12	none (no result: IMPase Li cell, NPSR antagonist, HTT aggregate, IMPase cell inh, LMNA splice mod)
c1ccc2c(c1)[nH]c1c(N3CCC4(CC3)OCCO4)ncnc12	HTT aggregate 13µM, LMNA splice mod inconclusive
COc1ccc(C(=O)c2ccc(N3CCN(C(=O)c4ccc(F)cc4)CC3)c(F)c2)cc1Br	NPSR antagonist inconclusive, HTT aggregate 12.6µM, LMNA splice mod inconclusive
Nc1nc(C(=O)N2CCOCC2)nn1S(=O)(=O)c1ccc(Cl)cc1	none
C/C(=N\NC(=O)c1ccccc1)c1nc2ccccc2n1C	HTT aggregate 11.2µM, LMNA splice mod inconclusive (no result: HTT ATP protect, IMPase cell inh)
CS(=O)(=O)c1nc(-c2ccco2)cc(C(F)(F)F)n1	NPSR antagonist 10µM, HTT aggregate inconclusive, LMNA splice mod inconclusive
COc1ccc(NC(=O)c2cc3c(=O)n(C)c4ccccc4c3n2C)cc1OC	LMNA splice mod inconclusive
CCOC(=O)C1OC1c1ccccc1 (stereo not given)	none (no result: NPSR antagonist, HTT aggregate, IMPase cell inh, LMNA splice mod)
O=C1c2ccccc2C(O)(O)[C@@]1(O)[C@]1(O)C(=O)c2ccccc2C1(O)O	none (no result: NPSR antagonist, HTT aggregate, IMPase cell inh, LMNA splice mod)
CCn1c(=O)cc(C(=O)OC)sc1=Nc1ccc(F)c(F)c1	LMNA splice mod inconclusive
CCCCc1cc(=O)oc2c(CN3CCCC3)c(O)c(Cl)cc12	IMPase Li cell 10µM, IMPase cell inh inconclusive
S=c1[nH]nc(-c2cc(-c3ccccc3)n[nH]2)n1/N=C/C(Br)=C/c1ccccc1	NPSR antagonist inconclusive (no result: IMPase Li cell, IMPase cell inh, LMNA splice mod)
FC(F)Sc1ccc(NC(=S)NC(c2ccccc2)c2ccccc2)cc1	NPSR antagonist inconclusive, HTT aggregate 13µM (no result: IMPase cell inh, LMNA splice mod)
Cc1cc(Br)ccc1SCC(=O)OCC(=O)N1CCN(C(=O)c2ccco2)CC1	none
CN(C)C=NC(=O)c1cc(C(=O)c2ccc(Cl)cc2Cl)c[nH]1	none (no result: IMPase cell inh, LMNA splice mod)
NC(C(=O)O)C(CC(=O)O)c1ccc(Cl)cc1 (stereo not given)	none (no result: NPSR antagonist, HTT aggregate, IMPase cell inh, LMNA splice mod)
N#CC(C#N)=c1ccc2c(c1)NC1(CCCCC1)N=2	HTT ATP protect inconclusive, NPSR antagonist 10µM, HTT aggregate inconclusive, IMPase cell inh inconclusive, LMNA splice mod inconclusive
C[C@@H]1CC=C[C@H]2[C@H]1C(=O)N(Cc1ccccc1)[C@H]2c1ccc(F)c(Br)c1	NPSR antagonist 3.98µM (no result: IMPase Li cell, IMPase cell inh, LMNA splice mod)
O=C1c2sc3nc4ccccc4n3c2C(=O)N1c1ccccc1Cl	NPSR antagonist 10µM
CCCCSc1nnc(-c2ccc(C)cc2)c2ccccc12	NPSR antagonist inconclusive, HTT aggregate 11.2µM, LMNA splice mod inconclusive (no result: HTT ATP protect, IMPase cell inh)
O=C(c1ccc(COc2c(F)c(F)c(F)c(F)c2F)o1)N1CCOCC1	none
Cc1cccnc1Nc1nc(-c2ccccn2)cs1	NPSR antagonist 0.794µM, HTT aggregate inconclusive, LMNA splice mod inconclusive
